Where “and” joins values, the source holds several entries; their conditions need not be identical. Equal entries are not always repeated. Screen size: about 5,500 compounds; about 2,000 (36%) were called active. Inconclusive results (about 18%) are left out. Rule as the data show it: active = normalized growth mostly below about 0.91 (no sharp cut-off); inconclusive = no clear call, values can overlap the other calls; inactive = mostly above about 0.92. The list shows a part of the results.
Assay: chemical genetic growth profiling, strain panel (AID 1159580);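 also: tested at 20 µM; growth read once vehicle control cultures reached saturation at 30 °C; 1 = growth at the plate median or of vehicle wells; lower values mean less growth of the strain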
Details: S. cerevisiae deletion strains, growth OD

Measured: normalized growth

CCN(CC)CCOc1ccc2c(c1)C(=O)c1cc(OCCN(CC)CC)ccc1-2
inactive: locus YAL013W, strain DEP1, hits give low values 1 | locus YAL021C, strain ccr4, hits give low values 0.962 | locus YAL026C, strain drs2, hits give low values 0.984 | locus YAL030W, strain snc1, hits give low values 1 | locus YBL061C, strain skt5, hits give low values 0.993 | locus YBR009C, strain hhf1, hits give low values 0.993 | locus YBR021W, strain FUR4, hits give low values 1.06 | locus YBR023C, strain chs3, hits give low values 0.98 | locus YBR171W, strain sec66, hits give low values 0.979 | locus YBR229C, strain ROT2, hits give low values 1 | locus YBR231C, strain swc5, hits give low values 0.974 | locus YBR279W, strain paf1, hits give low values 0.981 | locus YCL011C, strain gbp2, hits give low values 0.977 | locus YCL016C, strain dcc1, hits give low values 0.973 | locus YCL029C, strain bik1, hits give low values 0.975 | locus YCL061C, strain MRC1, hits give low values 0.981 | locus YCL069W, strain vba3, hits give low values 0.996 | locus YCR088W, strain abp1, hits give low values 0.984 | locus YDL005C, strain med2, hits give low values 0.966 | locus YDL035C, strain GPR1, hits give low values 0.991 | locus YDL040C, strain nat1, hits give low values 0.986 | locus YDL074C, strain BRE1, hits give low values 0.998 | locus YDL101C, strain DUN1, hits give low values 0.987 | locus YDL134C, strain PPH21, hits give low values 0.994 | locus YDL185W, strain tfp1, hits give low values 0.947 | locus YDL192W, strain arf1, hits give low values 0.984 | locus YDR001C, strain nth1, hits give low values 0.979 | locus YDR069C, strain doa4, hits give low values 0.96 | locus YDR101C, strain arx1, hits give low values 0.991 | locus YDR137W, strain rgp1, hits give low values 0.998 | locus YDR150W, strain NUM1, hits give low values 0.973 | locus YDR159W, strain sac3, hits give low values 1 | locus YDR162C, strain NBP2, hits give low values 1.02 | locus YDR195W, strain ref2 0.96 | locus YDR297W, strain sur2, hits give low values 0.997 | locus YDR318W, strain mcm21, hits give low values 0.98 | locus YDR334W, strain swr1, hits give low values 0.975 | locus YDR335W, strain msn5, hits give low values 0.989 | locus YDR388W, hits give low values 0.983 | locus YDR392W, strain spt3, hits give low values 0.807 | locus YDR502C, strain sam2, hits give low values 0.99 | locus YEL003W, strain gim4, hits give low values 0.99 | locus YEL037C, strain rad23, hits give low values 0.994 | locus YEL061C, strain CIN8 (second series), hits give low values 0.986 | locus YEL061C, strain CIN8, hits give low values 0.997 | locus YER015W, strain faa2, hits give low values 0.991 | locus YER016W, strain bim1, hits give low values 0.957 | locus YER110C, hits give low values 0.962 | locus YER111C, strain swi4, hits give low values 0.971 | locus YER155C, strain BEM2 (second series), hits give low values 0.937 | locus YER155C, strain BEM2, hits give low values 1 | locus YER167W, strain BCK2, hits give low values 0.982 | locus YFR010W, strain ubp6, hits give low values 0.992 | locus YGL078C, strain dbp3, hits give low values 0.98 | locus YGL086W, strain mad1, hits give low values 0.993 | locus YGL167C, strain pmr1, hits give low values 0.982 | locus YGL173C, strain kem1, hits give low values 0.978 | locus YGL227W, strain vid30, hits give low values 0.978 | locus YGL240W, strain doc1, hits give low values 0.983 | locus YGL248W, strain PDE1, hits give low values 1 | locus YGL253W, strain hxk2, hits give low values 0.983 | locus YGR078C, strain PAC10, hits give low values 0.996 | locus YGR135W, strain pre9, hits give low values 1.02 | locus YGR229C, strain SMI1, hits give low values 1.04 | locus YGR252W, strain gcn5, hits give low values 0.99 | locus YHR013C, strain ard1, hits give low values 0.933 | locus YHR027C, strain rpn1, hits give low values 0.979 | locus YHR030C, strain SLT2, hits give low values 0.977 and 0.988 | locus YHR079C, strain IRE1 (second series), hits give low values 0.989 | locus YHR079C, strain IRE1, hits give low values 0.977 | locus YHR094C, strain hxt1, hits give low values 0.972 | locus YHR129C, strain ARP1, hits give low values 0.998 | locus YHR142W, strain chs7, hits give low values 0.99 | locus YHR200W, strain rpn10, hits give low values 0.98 | locus YIL066C, strain RNR3, hits give low values 0.99 | locus YIL073C, strain SPO22, hits give low values 0.948 | locus YIL125W, strain kgd1, hits give low values 0.981 | locus YIR030C, strain dcg1, hits give low values 0.991 | locus YJL092W, strain hpr5, hits give low values 0.987 | locus YJL095W, strain BCK1 (second series), hits give low values 0.983 | locus YJL095W, strain BCK1, hits give low values 1 and 0.986 | locus YJL115W, strain asf1, hits give low values 0.98 | locus YJL129C, strain trk1, hits give low values 0.974 | locus YJL134W, strain LCB3, hits give low values 0.989 | locus YJL154C, strain vps35, hits give low values 0.979 | locus YJL164C, strain tpk1, hits give low values 0.993 | locus YJL166W, strain qcr8, hits give low values 0.984 | locus YJL168C, strain set2, hits give low values 0.983 | locus YJL187C, strain SWE1 (second series), hits give low values 0.983 | locus YJL187C, strain SWE1, hits give low values 0.981 | locus YJR043C, strain POL32, hits give low values 1.01 | locus YJR066W, strain TOR1, hits give low values 0.965
